# Target: CD1E
# Experiment: pooled miR-30 sensor sort-seq; sequence = guide strand
# Conditions: shRNA
# Further: reference of the scale not given here.
row,Sequence,sensor-assay potency score (higher = more potent)
1,TCTACAGCCAGCTAATATCTGG,-0.694
2,TTTTGATCCACGATACTTGTGC,0.208
3,TATTTCCTTAATATCTAGGTAG,-0.111
4,ATAACTGGAACAGTGACTGTAA,0.29
5,TTCCTTAATATCTAGGTAGCGA,-0.491
6,AACTACAACCAATATGACCAGG,-0.902
7,TATAACTGGAACAGTGACTGTA,0.739
8,TATCTGGATAAAACTATGGAAG,-1.28
9,TATTTAAGAAGATTTGTGGGGC,0.193
10,TGTCTCGTCAGCATTAGGCAGG,-0.59
11,TTAACCGTGAGTCAACTACAAC,-1.49
12,TTTTTCAGCTCCTGCTTGCTGA,-0.242
13,AATATCTGGATCTCGAAGGGGT,0.0216
14,ATATCCACCATGTCTCGTCAGC,-0.905
15,TAGGATTGTAGAGCCTGGGGAG,-0.471
16,TAGACTGCTGTGTTTCACCCGA,-0.381
17,TAATATCTGGATCTCGAAGGGG,-0.509
18,TAAGTTTTTCAGCTCCTGCTTG,-0.417
19,TTCCACTTCTTCAATACTCTGT,0.573
20,TAGGTAGCGATTGAGCACTTTA,-0.754
21,TGTTCTTATTTGAACTCTGTTT,-0.835

# Target: CD27
# Experiment: as above
# Conditions: shRNA
row,Sequence,sensor-assay potency score (higher = more potent)
1,TTGATCTATATTTCCTTCGTTG,-0.282
2,TTCTATGCTGGTCACAGTCCTT,-1.06
3,TTTCGCAGCAGGAAGTGTGTTT,0.0361
4,TGCAAGGATCACACTGAGCAGC,-1.06
5,TTGTTTGATCTATATTTCCTTC,-0.475
6,TCTATGCTGGTCACAGTCCTTC,-0.827
7,TAGCATGTGGGTCTTTCGCAGC,-0.998
8,TTTCCTTCGTTGATGGAGGAAC,-0.814
9,TCTGGCAGCACAGCTTTCCCTG,-1.15
10,TCACACTGAGCAGCCTTTCTAT,-1.13
11,TTTGTTTGATCTATATTTCCTT,0.303
12,TTTGATCTATATTTCCTTCGTT,0.393
13,TTGGAAGAGGATCACACTCGGT,-0.746
14,ATGCGAATAAAATCGGAGCTGC,-0.25
15,TGAAAACAAGGAACATTCCAGA,-0.449
16,ATCTATATTTCCTTCGTTGATG,-1.32
17,TCACACTCGGTGCACTCCTTGT,-1.13
18,TTTTCGGTAATCCTCCTGGATG,-1.32
